# Screening data: PubChem BioAssay, several laboratories
# Shown are actives, neighbours in structure and some others; about 4.7% of the full set was active somewhere.
# MPTP block: mitochondrial permeability transition pore inhibitors, primary screen, biochemical, isolated mouse mitochondria, absorbance | Ca2+ swelling absorbance, 30 min | inhibition, % at 10 µM | hit rate 1.4% among 360,000 | AID 602449, 2012;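 active = inhibition of 50% or more, scaled per plate between neutral and stimulator controls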;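 also: 0% = DMSO wells given calcium and 100% = 1 mM EGTA wells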
# ADAM17 inh: ADAM17 inhibitors, primary screen, biochemical, QFRET; Disintegrin and metalloproteinase domain-containing protein 17 (Homo sapiens), P78536; recombinant ADAM17, EDANS/DABCYL FRET peptide cleavage; inhibition, % at 6.95 µM; hit rate 0.83% among 370,000; AID 720648, 2013;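 active = inhibition above the mean of compounds lying between control limits plus 3 SD, set per campaign, cut at about 8.5% in these data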;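 also: 0% = DMSO-only wells as the low control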
# ADAM10 inh: human ADAM10 inhibitors, primary screen, biochemical, QFRET, HTS. Disintegrin and metalloproteinase domain-containing protein 10 (Homo sapiens), O14672. recombinant ADAM10, EDANS/DABCYL FRET peptide cleavage, 3 h. inhibition, % at 7 µM. hit rate 0.62% among 370,000;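 active = inhibition above a per-campaign cutoff equal to the mean of compounds falling between control-based bounds plus 3 SD, cut at about 20% in these data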;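 also: 0% = DMSO wells while the 100% control is not disclosed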
# Pemphigus Ab inh: inhibitors of pemphigus antibody binding to DSG3, primary screen, biochemical, bead-based, flow cytometry, scFv-GFP | AID 588358, 2011 | DSG3-coupled beads, scFv-anti-DSG3-GFP binding; hits give low values | Desmoglein-3 (Homo sapiens), P32926 | hit rate 0.48% among 310,000 | binding (percent of control), % at 10 µM;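 active = binding more than 3 SD below its plate's average and above zero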;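 also: hits lower antibody fragment binding to DSG3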
# proKLK7 act: proKLK7 zymogen activators, primary screen, biochemical, fluorescence intensity; activation, % at 7 µM; hit rate 0.9% among 370,000; Kallikrein-7 (Homo sapiens), P49862; purified proKLK7, EDANS-DABCYL substrate fluorescence; 100% is mature enzyme control, 0% vehicle;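 active = activation above the mean of all tested compounds plus 3 SD, computed per campaign excluding outliers beyond control limits, cut at about 13% in these data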
# rCAG RNA binder: binders of r(CAG) RNA repeats, primary screen, biochemical, fluorescence; r(CAG) RNA repeat, TO-PRO-1 dye displacement fluorescence; hit rate 1.3% among 370,000; AID 651821, 2012; inhibition, % at 3 µM;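 active = inhibition above the plate cutoff, the mean of all test compounds on that plate plus 3 SD, cut at about 35% in these data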;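 also: 0% = DMSO alone and 100% = 100 µM mitoxantrone as full dye displacement; higher means more dye released from RNA so lower well fluorescence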
# ADAM10 confirm: human ADAM10 inhibitors, confirmation, biochemical, QFRET, triplicate; ADAM10 QFRET peptide cleavage, EDANS fluorescence; inhibition, % at 6.95 µM; shares compounds with ADAM10 inh; hit rate 1% among 2,100; AID 743208, 2013;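 active = inhibition above about 20% chosen separately for each screening run, limit read from the data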;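 also: 0% = DMSO wells and 100% = marimastat wells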
# ADAM17 ctr: ADAM17 inhibitors, counter-screen for ADAM10 exosite inhibitor project, biochemical, QFRET, high throughput; shares compounds with ADAM10 inh; ADAM17 QFRET peptide cleavage, EDANS fluorescence; inhibition, % at 6.95 µM; hit rate 0.5% among 2,100; AID 743214, 2013;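 active = mean triplicate inhibition above the solvent-only control wells' mean plus 3 SD, cut at about 12% in these data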;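 also: 0% = DMSO wells and 100% = marimastat wells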
# ADAM10 ctr: ADAM10 inhibitors, counter-screen for ADAM17 exosite inhibitor project, biochemical, FRET, human ADAM10 | shares compounds with ADAM17 inh | recombinant ADAM10, EDANS/DABCYL FRET peptide cleavage, 3 h | inhibition, % at 6.95 µM | hit rate 47% among 2,900 | AID 743256, 2014;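 active = mean inhibition over the triplicate runs exceeds the activity threshold set in the earlier primary screen, cut at about 20% in these data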;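 also: 0% = DMSO wells and 100% = marimastat wells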
# ADAM17 confirm: ADAM17 inhibitors, hit retest, confirmation, biochemical, QFRET peptide cleavage; recombinant ADAM17, EDANS/DABCYL QFRET peptide cleavage; shares compounds with ADAM17 inh; hit rate 65% among 2,900; AID 743257, 2014; inhibition, % at 6.95 µM;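 active = mean inhibition across replicates above the hit cutoff set in the primary screen, cut at about 8.5% in these data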;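 also: 0% = DMSO wells and 100% = marimastat wells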
# * hit, by the source's call; ? = inconclusive; nt = not tested or not shown.
SMILES,MPTP block,ADAM17 inh,ADAM10 inh,Pemphigus Ab inh,proKLK7 act,rCAG RNA binder,ADAM10 ctr,ADAM17 confirm,others
O=c1sc(N2CCN(c3ccccc3F)CC2)nc2ccsc12,1,-1,-3,95,0,2,nt,nt,
OC(COc1ccccc1)CN(Cc1ccccc1)CC(O)COc1ccccc1 (stereo not given),0,5,14,106,0,-6,nt,nt,
O=C(Nc1ccc(Cl)c(Cl)c1)OCCNC(=O)c1cccc(Cl)c1,28,9.0*,28*,110,0,2,28*,16*,ADAM10 confirm=5;ADAM17 ctr=1
Cc1onc(-c2ccccc2)c1C(=O)NC(=S)NNC(=O)c1ccc(O)cc1O,-3,7,12,99,0,27,nt,nt,
O=C(c1ccc(COc2ccc(Cl)cc2)o1)N1N=C(C(F)F)CC1(O)C(F)F (stereo not given),28,13*,34*,117,0,5,13,8,ADAM10 confirm=2;ADAM17 ctr=1
COC(=O)c1cc2c(c3c4cc(OC)ccc4n(S(=O)(=O)c4ccc(F)cc4)c13)C(=O)N(CC(C)C)C2,nt,-2,-10,nt,1,13,nt,nt,
CC(C)(C)c1ccc(CC(=O)N2CCC2(C)C(=O)NS(=O)(=O)c2cccs2)cc1 (stereo not given),0,-1,-6,nt,1,13,nt,nt,
COc1ccc(OC)c(NC(=O)CNC(c2ccccc2)c2ccccc2)c1,0,14*,24*,103,1,-2,37*,14*,ADAM10 confirm=5;ADAM17 ctr=2
Cc1ccc(OCCNS(=O)(=O)c2ccc(Cl)cc2)cc1,0,-1,-7,101,0,-1,nt,nt,
C[C@@H]1CCC(=O)N(CC[C@H](Sc2ccc(Br)cc2)c2ccccc2)CC1,-2,16*,22*,107,1,-4,21*,11*,ADAM10 confirm=6;ADAM17 ctr=3
COc1ccc(CNC(=O)C2(CC3CC(c4ccccc4)=NO3)CCNCC2)cc1 (stereo not given),-1,-3,-1,103,0,-2,nt,nt,
O=C(COC(=O)C12CC3CC(CC(C3)C1)C2)Nc1ccc(OC(F)F)cc1,15,15*,27*,112,0,-3,24*,12*,ADAM10 confirm=4;ADAM17 ctr=1
O=C(Nc1ccc(F)cc1)OCc1cn(Cc2ccccc2F)nn1,nt,1,2,nt,0,1,nt,nt,
COc1ccc(C2c3c(-c4ccccc4O)n[nH]c3C(=O)N2Cc2ccco2)cc1OC (stereo not given),1,2,5,96,-1,3,nt,nt,
CCOC(=O)c1c(N/N=C/c2cccnc2)n[nH]c1C,0,-4,3,nt,0,-2,nt,nt,
CC(Nc1nc(-c2ccc(F)cc2)cs1)c1nc2cc(Cl)c(N3CCCCC3)cc2n1CCOCCO (stereo not given),0,8,15,108,1,10,nt,nt,
O=C1NC(c2cccc3ccccc23)Nc2ccccc21 (stereo not given),-1,-57,-215,85,3,3,nt,nt,
COC(C)c1oc2c(C)c3oc(=O)cc(C)c3cc2c1C (stereo not given),1,-81,-202,nt,7,1,nt,nt,
Cc1cccc(C)c1NC(=O)CN(C)CC(=O)Nc1cc(Cl)ccc1C#N,11,0,-5,?,0,-2,nt,nt,
O=C(COc1ccc(Cl)cc1Cl)N1CCCN(C(=O)COc2ccc(Cl)cc2Cl)CC1,1,9.8*,25*,109,0,3,20,9.2*,ADAM10 confirm=4;ADAM17 ctr=1
COc1ccc(Cn2nnnc2C(C(C)C)N(Cc2ccco2)Cc2cccs2)cc1 (stereo not given),2,13*,20*,nt,0,7,20*,13*,ADAM10 confirm=2;ADAM17 ctr=1
O=S1(=O)c2c(cccc2N2CC[C@@H](O)C2)OCCCN1C1CC1,nt,-6,-14,nt,0,2,nt,nt,
Cc1ccc(CN2CCC[C@]3(N[C@H](c4ccc(C(F)(F)F)cc4)[C@@H]4C(=O)N(Cc5ccccc5)C(=O)[C@@H]43)C2=O)cc1,-1,9.7*,20*,112,1,4,38*,22*,ADAM10 confirm=2;ADAM17 ctr=1
N=C1/C(=C/c2cccn2CCOc2ccccc2)C(=O)N=C2SC=C(c3ccccc3)N12,15,9.7*,11,128,-10,30,15,14*,
O=C1NC(Cc2ccccc2)c2nc3ccc(Cl)cc3c(=O)n2-c2ccc(Cl)cc21 (stereo not given),nt,-7,-28,nt,-1,16,nt,nt,
CC(=O)Nc1ccc(N(CC(O)Cn2c3ccccc3c3ccccc32)S(=O)(=O)c2ccc(C)cc2)cc1 (stereo not given),-34,10*,29*,114,-1,16,41*,23*,ADAM10 confirm=10;ADAM17 ctr=4
C#CCNC(=O)C[C@H]1C[C@@]2(C(=O)OC)C(=C[C@H](C3CCCC3)O[C@@H]2C)N(Cc2ccccc2)C1=O,nt,-2,-1,nt,1,0,nt,nt,
O=C(N[C@H](Cc1ccccc1)C(=O)N(CCC1=CCCCC1)CC1CC1)[C@H]1O[C@@H](n2ccc(=O)[nH]c2=O)[C@H](O)[C@@H]1O,nt,0,-4,nt,0,1,nt,nt,
C=CCC[C@H](Cc1ccc(F)cc1)C(=O)OC[C@H](Cc1c[nH]c2ccccc12)NC(=O)[C@H](CC=C)CC(=O)N(CCO)Cc1ccccc1,-1,12*,24*,103,0,5,36*,18*,ADAM10 confirm=17;ADAM17 ctr=5
